Screening results from PubChem BioAssay.
PABP polyA inh = blocks human PABP binding to poly(A) RNA; P11940; fluorescence polarization; calls only at 35 µM; actives 1% (n = 290,000);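 note: calls also rest on retests at 20 µM and on dose response follow-up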
Target sequence (P11940 whole entry, looked up): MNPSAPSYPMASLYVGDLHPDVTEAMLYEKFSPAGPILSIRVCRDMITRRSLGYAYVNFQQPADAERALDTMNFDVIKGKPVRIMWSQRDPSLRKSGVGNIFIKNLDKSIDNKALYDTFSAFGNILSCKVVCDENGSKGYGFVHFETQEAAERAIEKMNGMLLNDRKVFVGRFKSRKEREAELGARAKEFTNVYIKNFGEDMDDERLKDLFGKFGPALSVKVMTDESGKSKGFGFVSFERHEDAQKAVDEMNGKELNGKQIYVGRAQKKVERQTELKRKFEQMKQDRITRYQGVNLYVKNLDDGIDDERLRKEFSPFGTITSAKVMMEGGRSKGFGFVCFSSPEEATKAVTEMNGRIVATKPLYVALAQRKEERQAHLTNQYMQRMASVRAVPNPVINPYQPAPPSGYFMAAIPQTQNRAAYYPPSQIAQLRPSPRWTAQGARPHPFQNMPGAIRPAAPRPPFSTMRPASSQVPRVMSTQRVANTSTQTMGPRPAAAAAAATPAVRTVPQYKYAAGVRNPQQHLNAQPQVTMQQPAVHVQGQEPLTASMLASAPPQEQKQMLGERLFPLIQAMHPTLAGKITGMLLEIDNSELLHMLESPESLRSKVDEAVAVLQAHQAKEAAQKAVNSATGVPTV
eIF4H FP inh = inhibitors of RNA binding by human eIF4H; inhibition, % at 35 µM; actives 0.94% (n = 290,000); eIF4H fluorescence polarization binding assay; Q15056;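 note: calls also rest on retests at 20 µM and on dose response follow-up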
PABP1 MLLE inh = blocks PAM2 peptide binding to the PABP1 MLLE domain | P11940 | AID 588489 | inhibition, % at 20 µM | GST-MLLE / FITC-PAM2 fluorescence polarization | actives 0.36% (n = 360,000); in the data active = inhibition above about 35%, passing the limit was not always enough;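 note: plate controls were DMSO wells with GST-MLLE for no effect and wells lacking GST-MLLE protein for full effect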
ABCB6 inh MLPCN = blocks the human ABCB6 transporter | actives 0.19% (n = 360,000) | Q9NP58 | fluorescence ratio to DMSO, % at 10 µM | K562-ABCB6 porphyrin accumulation, flow cytometry, 1 h; stronger effect = lower value;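 active = fluorescence ratio to DMSO below 75%, the collection mean minus 3 SD; inconclusive = too few cells collected in the well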;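 note: signal is porphyrin accumulated inside mitochondria; 100% equals median channel fluorescence of DMSO control wells; lower ratio means ABCB6 inhibition with less porphyrin fluorescence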
AI-2 QS modul = modulators of Vibrio harveyi AI-2 quorum sensing system | actives 0.4% (n = 300,000) | AID 2094 | activity change, % at 7.5 µM | Vibrio harveyi JMH597 AI-2 luminescence/OD600 ratio, 9 h; stronger effect = lower value; strain lacks LuxN and CqsS sensors; 0 = neutral-control median; in the data active = activity change below about -75%, passing the limit was not always enough; inconclusive = no clear call, values can overlap the other calls;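 note: luminescence divided by OD600 gain over 9 h not by final OD600 alone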
PHOSPHO1 block = inhibitors of human PHOSPHO1 phosphatase; Q8TCT1; recombinant PHOSPHO1, absorbance phosphatase assay; inhibition, % at 13.3 µM; actives 1.1% (n = 290,000); in the data active = inhibition above about 60%
* hit, by the source's call; i = inactive; ? = inconclusive; nt = no result shown; + = active, no number. The list is not random: actives were taken first. Their share in the collection is about 2.6%. Unless noted, the rule behind the calls is not given here.

SMILES	PABP polyA inh	eIF4H FP inh	PABP1 MLLE inh	ABCB6 inh MLPCN	AI-2 QS modul	PHOSPHO1 block
CCOC(=O)CC(=O)CSc1nnc2sc3ccccc3n12	i	3	-55	98	nt	64*
O=C(c1ccc(S(=O)(=O)Nc2cccc(C(F)(F)F)c2)cc1)N1CCOCC1	i	-4	-7	97	15	29
CCOC(=O)/C=c1\s/c(=C(\C#N)C(=O)NC)n(-c2ccccc2)c1=O	i	40	5	96	19	11
CC(C)Cc1ccc(CN2CCC(n3nccc3NC(=O)C3CCCC3)CC2)cc1	i	0	1	91	7	9
COc1ccc2c(c1)C1C=CCC1C(c1cc3c(cc1Br)OCO3)N2 (stereo not given)	i	70*	-23	103	32	24
O=C(COc1cccc2cccnc12)NNC(=O)Nc1ccccc1	i	-3	-1	96	11	61*
C=CCn1c(NC(=O)c2ccc(Br)o2)c(S(=O)(=O)c2ccccc2)c2nc3ccccc3nc21	+	?	-43	108	39	15
CCOC(=O)C1=CCN(S(=O)(=O)c2ccccc2C)C1c1cccc(C)c1 (stereo not given)	nt	nt	-8	97	nt	nt
O=C(Nc1nc(-c2ccccn2)cs1)c1ccc(Br)s1	i	21	1	98	-95*	10
C#Cc1cccc(Nc2nc(NCc3ccccc3OC)nc3ccsc23)c1	nt	nt	-20	96	nt	nt
c1ccc2c(c1)ncn2Cc1nnc2sc(-c3ccc4c(c3)OCO4)nn12	i	5	3	97	13	67*
C=C(C)C(=O)Nc1cccc(C2=NOC3(C2)C[C@H](C(N)=O)N(C(=O)CC)C3)c1 (stereo not given in full)	i	92*	10	94	1	26
CCC1Sc2ccc(S(=O)(=O)CCC(=O)N3CCc4ccccc43)cc2NC1=O (stereo not given)	i	12	9	101	16	49
O=C(Nc1ccccc1)c1cc(C2COCCN2C(=O)c2cccs2)on1 (stereo not given)	nt	nt	-4	98	nt	nt
COc1ncnc2sc(-c3ccccc3)cc12	i	-3	4	94	27	-6
CCOC(=O)c1c(-c2ccccc2)csc1NC(=O)/C(C#N)=C/c1ccc(O)c(OC)c1	+	?	33	375	0	2
CC(C)(C)c1cc(C(=O)NNc2cc(C(F)(F)F)ccc2Cl)n(Cc2ccccc2)n1	i	52*	-25	95	63	-1
COc1ccc(-c2nnc3ccc(SCC(=O)N4CCCC4)nn23)cc1	i	-4	7	96	8	15
COc1cc(C(=O)Nc2nc(C)c(Cc3ccc4c(c3)OCO4)s2)cc(OC)c1OC	i	-1	33	105	11	74*
COc1ccc(NC(=O)CCN2CC(C)OC(C)C2)c(OC)c1 (stereo not given)	i	-6	10	103	16	0
COc1cccc(-c2oc3c(c2C#CC2(N)CCCCC2)C(O)CCC3)c1 (stereo not given)	nt	nt	nt	93	nt	nt
Cc1nnc(NC(=O)CCSc2ccc(Cl)cc2)s1	i	-4	-10	97	-2	60*
COCCNC(=O)C1(C)Cc2c(-c3ccc4c(c3)OCO4)ccnc2O1 (stereo not given)	nt	nt	5	103	nt	nt
COc1cc(-c2noc(C)c2/C=C/c2cccc([N+](=O)[O-])c2)cc(OC)c1OC	i	-8	-10	92	19	-19
C=C(C)C(=O)Nc1cccc(C2=NOC3(C2)C[C@@H](C(N)=O)N(C(=O)/C=C/C=C/C)C3)c1 (stereo not given in full)	+	93*	-2	97	15	13
SMILES	PABP polyA inh	eIF4H FP inh	PABP1 MLLE inh	ABCB6 inh MLPCN	AI-2 QS modul	PHOSPHO1 block
N#C/C(=C/c1ccc(N2CCCCCC2)o1)c1ccc(Cl)cc1	i	12	-130	203	27	-12
O=C(NCc1ccc(Cl)c(Cl)c1)c1cc(C2CCCCN2C(=O)c2cccs2)on1 (stereo not given)	nt	nt	2	101	nt	nt
CNCc1ccccc1Sc1cc(O)ccc1O	i	48	45*	102	nt	6
COc1ccc(C2=NNC(c3cc(Cl)cc4c3OCOC4)C2)c(O)c1 (stereo not given)	i	52*	nt	nt	-7	-5
COc1ccc2c(c1)c(=O)oc1c(C)c(OC(C)C(=O)N[C@@H](Cc3c[nH]c4ccc(O)cc34)C(=O)O)ccc12 (stereo not given in full)	+	82*	2	100	8	18
Fc1ccc(/C=N/n2c(-c3cccs3)n[nH]c2=S)cc1	i	-3	-44	107	45	71*
CCOc1ccc(CN2CCNC(=O)C2CC(=O)NCc2csc(C)n2)cc1 (stereo not given)	i	8	8	101	19	2
COc1ccc(NC(=O)C2CCN(S(=O)(=O)c3ccc(C)cc3)CC2)cc1OC	i	1	6	74*	11	3
O=C(COc1ccccc1)Nc1ccc(S(=O)(=O)N2CCCC2)cc1	i	-2	-1	96	-95*	13
Oc1cccc(NC(=S)N=Nc2c(O)[nH]c3ccccc23)c1	i	3	38*	86	36	-3
O=C1C=C(O)CC(c2ccco2)C1 (stereo not given)	+	104*	-1	103	2	10
Cc1cc(C(=O)CSc2nnc(-c3ccco3)o2)c(C)n1Cc1ccco1	+	65*	-44	89	-9	1
COc1ccccc1Cc1c(C(C)(C)C)nc2ccc(C)cn12	nt	nt	1	107	nt	nt
COc1ccc(C(=O)CSc2ccc(-c3ccco3)nn2)cc1	i	86	18	101	10	-1
CCn1c(CSCc2ccc(F)cc2)nnc1SCC(=O)NCc1ccccc1	i	-4	-63	93	20	64*
O=C(COc1ncnc2sccc12)N1CCN(C(=O)c2ccco2)CC1	+	66	3	101	30	58
O=C(CSc1ccc2nnc(-c3cccc(F)c3)n2n1)N1CCCc2ccccc21	i	-5	3	93	41	-21
CCCCCCCCN1C(=O)[C@H](CC(=O)NCCCN2CCCC2=O)C[C@@]2(C(=O)OC)CCCCC=C12	nt	nt	nt	100	nt	nt
CC(=O)c1ccc(NC(=O)C2CC(c3ccc(F)cc3)=NO2)cc1 (stereo not given)	i	0	4	96	7	12
O=C(CN1C(=O)S/C(=C\c2ccccc2)C1=O)NCCCn1ccnc1	i	-2	43*	99	5	37
O=C(O)CCCCCN1C(=O)/C(=C/c2cn(-c3ccccc3)nc2-c2cccs2)SC1=S	nt	nt	-24	97	nt	nt
COC(=O)[C@@]1(Cc2ccc(F)cc2)[C@H]2c3cc(C(=O)N(C)C)n(Cc4ccsc4Br)c3C[C@H]2CN1C(=O)c1ccccc1	nt	nt	nt	119	nt	nt
Cc1cc(C)c2c(c1)NC(C(=O)O)C1CC=CC21 (stereo not given)	+	93*	6	119	7	45
CC(C)C[C@H]1CN(CCCC[C@H]2CNC(=O)C(=O)N2Cc2ccccc2)C(=O)C(=O)N1CC1CCCCC1	nt	nt	nt	94	nt	nt
